Experimental data published in PubChem BioAssay (NCATS).
Unmarked numbers belong to inactive results. Calls come from the whole dose curve; as a rule, active = well fitted inhibition curve with a large enough effect; inconclusive = small, poorly fitted or top-dose-only effect; inactive = flat fitted curve, though single readings scatter.

Each compound was assayed on Nanoluciferase (engineered Oplophorus gracilirostris luciferase) (assay: Primary Nanoluciferase (NLuc) qHTS assay for identification of artifact compounds. (AID 1845222)). Settings: NLuc-conditioned medium, Nano-Glo luminescence, 5 min; series mostly up to 54.1 µM; activity, negative = inhibition: at the top concentration.
Description: PI: Alexander Tropsha Ph.D.
UNC Eshelman School of Pharmacy
University of North Carolina, Chapel Hill, North Carolina
Hits from high-throughput screening (HTS) of chemical libraries are often false positives due to their interference with the assay detection technology. In response to this problem, we generated the largest publicly available library of chemical liabilities and developed a free webtool to predict HTS artifacts, both of which are described herein. More specifically, we generated, curated, and integrated HTS datasets for thiol reactivity, redox activity, and luciferase (firefly and nano) activity. Using these curated datasets, we developed and validated several Quantitative Structure-Interference Relationship (QSIR) models to predict nuisance behavior. […] These models were employed for virtual profiling of the National Center for Advancing Translational Science's (NCATS) in-house library, and 256 compounds for each assay were selected for the experimental validation of nuisance behavior. The BA for these external predictions ranged from 58 to 78% for compounds within the applicability domains of the models. […] The models developed in this study, along with aggregation models previously developed by our group (SCAM Detective) were implemented in "Liability Predictor," an online tool which may be used as part of chemical library design or for triaging HTS hits. Both the models and the curated datasets are publicly available at https://liability.mml.unc.edu/.
SEQUENCE No. (e.g., 1, 2, 3, etc.); […] (e.g., Cells, Incubation, Reagent, etc.); VALUE; DESCRIPTION.
1; Reagent; 2 uL; Nanoluciferase media.
2; Compounds and control; 16 nL; Kalypsis pin tool (Wako USA) equipped with a 1536-well pin head.
4; Reagent; 2 uL; Luciferase enzyme.
6; Detection; Luminescence, ViewLux microplate reader.
NOTES (numbers refer to Sequence numbers above)
1. Medium was collected from the culture flasks of NLuc-expressing S16 cells (80% confluent) prior to cell plating, filtered through a 0.22um filter, and frozen at -20C prior to use. Media was diluted (1:55) and 2 uL was dispensed into all wells of a 1536-well assay plate (solid-bottom white plate; Greiner Bio One, Monroe, NC).
2. A Wako Pin-tool (Wako Automation, Richmond, VA) was used to transfer 16 nL of compounds (consisting of 7-plates in qHTS format, final concentration range 18.3 nM to 114 uM) or control Cilnidipine (final concentration range 623 nM to 80 uM).
3. 15 min. incubation at room temperature protected from light.
4. 2 uL of NLuc substrate (1:100 in Nano-Glo luciferase buffer; Nano-Glo luminescence assay, Promega, Madison, WI) was dispensed for a final assay volume of 4 uL.
5. Plates were centrifuged (121xg, 15 seconds) and incubated for 5 minutes.
6. Samples were read for luminescence on a ViewLux CCD imager (PerkinElmer). Data were normalized to no-enzyme (0% activity) and no-inhibitor (DMSO; 100%) controls and the resulting percent inhibition data were fitted to a 4-parameter Hill equation using NCATS in-house software.

Structure (SMILES)	activity, negative = inhibition
CC1(COc2ccc3c(c2)ncn3-c2ccc3cccc(N4CCC(N)CC4)c3n2)COC1	4.06%
CN(C)CCOc1cc(-c2cn[nH]c2)ccc1NC(=O)C1COc2ccccc2O1 (stereo not given)	1.79%
CN1C(=O)C(Cc2c[nH]c3ccccc23)NC1=S (stereo not given)	-0.978% [at 25.7 µM]
CN[C@@H](C)[C@H]1[C@H](O)C[C@@]2(C)[C@@H]3CC[C@H]4C(C)(C)[C@@H](NC)CC[C@@]45C[C@@]35CC[C@]12C	3.6% [at 11.6 µM]
COc1cc2ncnc(Nc3cc(Br)c(O)c(Br)c3)c2cc1OC	-5.87%
NC(=O)c1noc([C@H](CCCC2CCCCC2)CC(=O)NO)n1	-3.2%
COc1ccc(-c2nc3ccc(C4=NNC(=O)CC4C)cc3[nH]2)cc1 (stereo not given)	-4.57%
CNC(=O)c1cc(Oc2ccc(NC(=O)Nc3ccc(Cl)c(C(F)(F)F)c3)c(F)c2)ccn1	1.22%
CC(C)(O)CC(=O)NCCn1ccc2ncnc(Nc3ccc(Oc4cccc(C(F)(F)F)c4)c(Cl)c3)c21	3.87%
COc1cc(Nc2nc3ccccc3nc2NS(=O)(=O)c2ccc(NC(=O)c3ccc(C)c(OC)c3)cc2)cc(OC)c1	-12.6%
Cc1ccccc1C(=O)c1ccc(Nc2ccc(Br)cc2N)cc1Cl	-2.4%
O=C1C(c2c(O)[nH]c3ccccc23)=Nc2ccccc21	-0.832% [at 25.7 µM]
CN(C)c1nc(Cc2ccc(NC(=O)c3ccc(C(F)(F)F)cc3)cc2)nc(N(C)C)c1CC(=O)O	-2.1%
CC1=C(C(=O)Nc2cc3cn[nH]c3cc2F)C(c2ccc(C(F)(F)F)cc2)CC(=O)N1 (stereo not given)	-0.707%
CN1CCC(COc2cnc(-c3cccc(Cn4nc(-c5cccc(C#N)c5)ccc4=O)c3)nc2)CC1	-0.417%
CCN(CCO)CCCOc1ccc2c(Nc3cc(CC(=O)Nc4cccc(F)c4)[nH]n3)ncnc2c1	-18.1%
CCc1cccc(CC)c1NC(=O)N1Cc2[nH]nc(NC(=O)c3ccc(N4CCN(C)CC4)cc3)c2C1	-18.3%
COc1ccc(-c2cc3nccn3c(Nc3ncccc3C(N)=O)n2)cc1OC	-3.07%
N#CC1(c2cccc(C(=O)Nc3cc(Oc4ccc5nc(NC(=O)C6CC6)sc5n4)ccc3F)c2Cl)CC1	1.76%
COc1ccc(Cn2ccc3ccc(C(=O)NO)cc32)cc1	-8.83%

Structure (SMILES)	activity, negative = inhibition
Cn1c(=O)c(-c2c(Cl)cccc2Cl)cc2cnc(Nc3cccc(C(=O)O)c3)nc21	3.58%
O=C(Nc1ccc(OC(F)(F)F)cc1)c1sccc1NCc1ccnc2ccccc12	1.7%
O[C@@H](COc1cccc2ncccc12)CN1CCN(C2c3ccccc3[C@@H]3[C@H](c4ccccc42)C3(F)F)CC1 (stereo not given in full)	1.74%
O=C(CCCN1CCN(c2ccc(F)cc2)CC1)NC1c2ccccc2CSc2ccccc21 (stereo not given)	1.03%
Cc1cc2c(cc1C1(c3ccc(C(=O)O)cn3)CC1)C(C)(C)CCC2(C)C	4.61%
Cc1cccc2c1CC[C@H](CN1CCC(c3c(Cl)cccc3Cl)CC1)C[C@@H]2O	-7.58%
C[C@@H](N)c1ccc(C(=O)Nc2ccnc3[nH]ccc23)cc1	2.59%
Fc1ccc(CNc2ncnc3ccc(F)cc23)cc1	-0.772%
CNC(=O)c1c(-c2ccc(F)cc2)oc2cc(N(CCO)S(C)(=O)=O)c(C3CC3)cc12	3.12%
CN1CCN(c2cccc(Nc3nc4c(-c5ccc(S(C)(=O)=O)cc5)cccn4n3)c2)CC1	-3.71%
NC(=O)c1ccc(N(C(N)=O)c2c(F)cccc2F)nc1-c1ccc(F)cc1F	-7.73%
Cc1nc2c([nH]1)CCN(C(=O)c1ccc(NC(=O)c3ccccc3-c3ccccc3)cc1)c1ccccc1-2	2.25%
COc1nccc(-c2c(-c3ccc(F)cc3)ncn2C2CCNCC2)n1	4.91%
Nc1ccc(-c2ccc3ncc4ccc(=O)n(-c5cccc(C(F)(F)F)c5)c4c3c2)cn1	-0.313%
Nc1ncnc2c1c(-c1cccc(OCc3ccccc3)c1)cn2C1CC(CN2CCC2)C1 (stereo not given)	-0.0787%
Cc1csc(-c2nnc(Nc3ccc(Oc4ncccc4-c4ccnc(N)n4)cc3)c3ccccc23)c1	-3.63%
COc1ccc(-c2ccc3ncc4c(c3c2)n(-c2ccc(N3CCNCC3)c(C(F)(F)F)c2)c(=O)n4C)cn1	-2.12%
Cc1cc(C(C)Nc2ccccc2)c2nc(N3CCOCC3)cc(=O)n2c1 (stereo not given)	-1.6%
NS(=O)(=O)c1ccc(Nc2nc(OCC3CCCCC3)c3[nH]cnc3n2)cc1	-0.678%
c1ccc(CNc2nc(N3CCOc4ccccc43)nc3c2CCCC3)cc1	0%
